These results are taken from PubChem BioAssay (NCI).

What all share (assay): NCI-60 one-dose screen, 48 h (100 = growth as untreated, 0 = no growth, -100 = all killed)
Holding throughout (settings): 10 µM unless noted

The test system of test [1] is SR leukemia.
Test [2] has as its system RPMI-8226 leukemia.
The subject of test [3] is OVCAR-8 ovarian.
The subject of test [4] is OVCAR-5 ovarian.
For test [5], the system named is OVCAR-4 ovarian.
Test [6] deals with SK-OV-3 ovarian.
The test system of test [7] is IGROV1 ovarian.
Test [8] deals with OVCAR-3 ovarian.
Test [9] concerns HS 578T breast.
For test [10], the system named is NCI/ADR-RES ovarian.

Compounds without any hit were thinned out: in the full panel of roughly 83,000, 20% have a hit.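 How to read the values: 0–100, growth inhibition (40 = 60% inhibited); 0, no net growth; -100 to 0, cell death (-40 = 40% of starting cells died; -100 = all dead).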 A number with no mark means an inactive call. Activity calls are given as the source filed them. Rule for the calls: active = growth percent below 10; inactive = the rest.

Turning to `CC(=O)Cc1nsc(NC(=O)c2cc(-c3cc(Cl)cc(Cl)c3)oc2C)n1`, the growth is 98.3% in test [1]; 93.5% in [2]; 97.8% in [3]; 104% in test [4]; 104% in test [5]; 99.2% in [6]. Further, the results for the growth in [7], in test [8] and in [9] were 102%, 106% and 102%, respectively.
For the compound `Cn1cccc1C(=O)C1C(c2cccc([N+](=O)[O-])c2)C2C3CCCCC3CN2C12C(=O)Nc1ccc(Cl)cc12` (stereo not given), the growth in test [1] was 5.9% (active); in test [2] it was 19.6%; in test [3], 63.8%; in [4] it was 68.1%; in test [5] it was 70.5%; in test [6], 70.1%. The growth is 8.94% (active) in test [7], 70.2% in test [8] and 55.7% in test [9].
For `C/C(=C(/c1ccc(Cl)cc1)c1ccc(OCCN2CCCC2)cc1)c1ccc(Cl)cc1`, the growth in test [1] was 4.02% (active); in [2] it was 57.8%; in test [3], 88.8%; in test [4], 88.9%; in test [5], 95.1%; in [6], 108%. Besides, the growth in test [7] was 81.1%; in test [8], 88.3%; in test [9], 90.9%.
As to `CO/N=C(/C)c1ccc(NC(=O)CSc2nnc(-c3ccncc3)n2-c2ccccc2)cc1`, the growth is 99.6% in test [1]; 80.8% in test [2]; 1.47% (active) in test [3]; 79.5% in test [4]; -30.7% (active) in test [5]; 24.1% in test [6]. Moreover, the growth is 33.4% in test [7], 29.3% in test [8], -0.835% (active) in test [9] and 0.0208% (active) in test [10].
In the case of `N#CC1C=CN(CC(N)=O)c2ccc3cccnc3c21` (stereo not given), the growth is 85.1% in [1]; 90% in test [2]; 98.1% in test [3]; 98.9% in test [4]; 98.6% in test [5]; 97.1% in [6]. The growth in [7] was 101%; in [8] it was 109%; in [9], 96.2%.
Take `COc1ccc(-c2cc(-c3ccc(Cl)cc3)c(C#N)c(=O)n2CCCCC(=O)Nc2ccccc2N)cc1`: the growth in test [1] is 15.5%; in test [2] it was 0.147% (active); in test [3], 42.8%; in test [4], 58.6%; in [5] it was 66.5%; in test [6], 78%. Besides, the growth in test [7] is 47.4%; in test [8] it was 69.5%; in [9], 75.7%.
Regarding `C=C(CNCCc1ccc(O)cc1)[C@@H]1CC[C@]2(CO)CC[C@]3(C)[C@H](CC[C@@H]4[C@@]5(C)CCC(NCCO)C(C)(C)[C@@H]5CC[C@]43C)[C@@H]12` (stereo not given in full), the growth is -42.3% (active) in test [1]; -45.9% (active) in test [2]; -49.7% (active) in test [3]; 4.67% (active) in test [4]; -15.9% (active) in test [5]; 86.4% in test [6]. The growth was -37.1% (active) in test [7], -41.7% (active) in test [8] and -61.1% (active) in test [9].
As for `Cc1nc2sc(C(=O)Nc3cccc(Cl)c3C)c(N)c2cc1C(=O)c1ccccc1`, the growth in test [1] is 19.8%; in test [2], 6.33% (active); in test [3], 9.81% (active); in [4] it was 31.1%; in test [5], 63.3%; in test [6], 3.83% (active). In addition, the growth in test [7] is 28.6%; in test [8], -19.1% (active); in [9], 12.2%; in test [10], 4.5% (active).
As to `O=C(NNc1nccc(Nc2ccc(S(=O)(=O)Nc3ccncc3)cc2)n1)c1ccccc1`, the growth was 87.6% in test [1]; 95.6% in test [2]; 99.4% in test [3]; 101% in test [4]; 106% in test [5]; 107% in [6]. In addition, the growth in [7] was 102%; in [8], 100%; in [9] it was 110%; in [10], 85.4%.
Consider `COC(=O)[C@]1(C)CCC[C@]2(C)[C@H]3C[C@H]4C(C(C)C)=C[C@]3(CC[C@H]21)[C@H]1[C@@H]4[C@@H](OCCC#N)CC[C@@H]1OCCC#N`, for which the growth in [1] is 2.88% (active); in test [2] it was -16.1% (active); in [3], 51.5%; in test [4], 92.8%; in test [5], 30.7%; in [6], 75.8%. The growth in test [7] was 41.5%; in test [8], 22.7%; in test [9], 59.4%.
With `COC(=O)/C(CCC=C(C)C)=C1\[C@@H](OC(C)=O)C[C@@]2(C)[C@H]1C[C@@H](O)[C@H]1[C@@]3(C)CC[C@H](NCCN)[C@@H](C)[C@@H]3CC[C@@]12C`, the growth was -17.8% (active) in test [1]; 70% in test [2]; 86.3% in test [3]; 104% in test [4]; 90.2% in [5]; 93.6% in test [6]. In addition, the growth in [7] is 86.6%; in [8], 83.8%; in [9], 77.9%.
Consider `Cc1ccc(/C=N/Nc2nc(Nc3ccccc3)nc(-n3nc(C)cc3C)n2)cc1`, for which the growth was 36.2% in test [1]; 32.9% in test [2]; 21.6% in test [3]; 59.5% in [4]; 27.6% in test [5]; 69.3% in [6]. For the same compound, the growth is 5.33% (active) in [7], 14.3% in test [8] and 78.9% in [9].
Turning to `N#CCSc1nnc2n(Cc3ccccc3)c(=O)c3c4c(sc3n12)CCCC4`, the growth in [1] is 94.8%; in test [2], -61.3% (active); in test [3], 95.1%; in test [4], 92.2%; in [5], 101%; in test [6] it was 107%. Moreover, the growth in test [7] was 74.2%; in [8] it was 98.5%; in test [9], 95.3%.
